Unmarked numbers belong to inactive results. Inconclusive results are not listed. Activity calls are given as the source filed them. Unless noted, calls follow the shape of the dose curve; as a rule, active = well fitted curve in the direction sought with a large enough effect in the repeat runs; inconclusive = weak or mixed curves; inactive = no such curve, though single readings can be large; an effect the other way counts as inactive or inconclusive.

Assay [1] is described as follows: qHTS assay for small molecules that induce genotoxicity in human embryonic kidney cells expressing luciferase-tagged ATAD5 (AID 651632). Also: nearly all actives have a fitted effect of over 15% in size. The essentials:
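Genotoxicity read-out via ATAD5-luciferase: HEK293T cells, 16 hr compound incubation at 37C, Amplite detection.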
For orientation: Quantitative high-throughput screening tests each substance at several concentrations.

Assay [2] is described as follows: qHTS assay for small molecules that induce genotoxicity in human embryonic kidney cells expressing luciferase-tagged ATAD5 - cell viability (AID 651634; calls by dose curve; also: nearly all actives have a fitted effect of over 25% in size; also: potency is read from the fitted curve at half-maximal effect). The essentials: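 Live-cell protease activity (CellTiter-Fluor, fluorescence) indicates viability. HEK293T cells with luciferase-tagged ATAD5; 15.5 hr compound treatment at 37C.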
Assay [3] can be described thus: qHTS assay for small molecule disruptors of the mitochondrial membrane potential - cell viability (AID 720634; calls by dose curve;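 also: human HepG2 liver cancer cells; series mostly up to about 83 µM; nearly all actives have a fitted effect of over 20% in size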). The method, boiled down: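 Human hepatoma HepG2 cells were treated for 1 hr with test chemicals, then given m-MPI dye and CellTiter-Glo. Cell viability reflects luminescence proportional to cellular ATP.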
Assay [4] can be described thus: qHTS assay for small molecule disruptors of the mitochondrial membrane potential (AID 720635). Also: potency is read from the fitted curve at half-maximal effect. The method, boiled down: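 Mitochondrial membrane potential tracked with Mito-MPS dye, red aggregates (ex 540/em 590 nm) against green monomers (ex 490/em 535 nm). Compound treatment 1 hr at 37C, dye 30 min in HepG2.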
Assay [5] is described as follows: qHTS assay to test for compound auto fluorescence at 590 nm (red) in HepG2 cells (AID 720674). The method, boiled down: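 We screened compounds on adherent HepG2 cells, incubating them for an hour at 37 C in 5% CO2 before reading emission at 590 nm under 540 nm excitation; values reflect equivalence to Rose Bengal sodium fluorescence.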
Assay [6] in a line: qHTS assay to test for compound auto fluorescence at 535 nm (green) in HepG2 cells (AID 720675).
A short description of assay [7]: qHTS assay to test for compound auto fluorescence at 460 nm (blue) in HEK293 cells (AID 720678). The method, boiled down: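 Cells were seeded and left to adhere for 4-5 hr at 37C. Compounds were then pin-transferred. After an overnight incubation at 37C under 5% CO2, intrinsic fluorescence at 405/460 nm was measured and referenced to triamterene.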
A short description of assay [8]: qHTS assay to test for compound auto fluorescence at 590 nm (red) in HEK293 cells (AID 720679). The essentials:
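Each well held 2,000 HEK293 cells in medium containing 10% dialyzed FBS. Following 4-5 hr attachment at 37C, 23 nL test compound or DMSO was added; plates sat overnight, and red fluorescence (540/590nm) was recorded.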

A short description of assay [9]: qHTS assay to test for compound auto fluorescence at 535 nm (green) in HEK293 cells (AID 720680).
Assay [10] is described as follows: qHTS assay to test for compound auto fluorescence at 460 nm (blue) in HEK293 cell free culture (AID 720681). The method, boiled down:
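Blue fluorescence (Ex 405/Em 460 nm, triamterene-equivalent) was read immediately after pin transfer of compound or DMSO into medium (DMEM, 10% FBS) without cells.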

Assay [11] can be described thus: qHTS assay to test for compound auto fluorescence at 535 nm (green) in HEK293 cell free culture (AID 720682). The essentials: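 Using fluorescein as calibrant, autofluorescence was quantified at 485/535 nm in cell-free DMEM containing 10% FBS after pintool addition of compound or vehicle.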
Assay [12] is described as follows: qHTS assay to test for compound auto fluorescence at 590 nm (red) in HEK293 cell free culture (AID 720683). The essentials:
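Red-channel autofluorescence of compounds in culture medium (DMEM, 10% FBS), no cells, measured at 540/590 nm. Rose Bengal sodium is the reference fluorophore for equivalence.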

Assay [13] is described as follows: qHTS assay to test for compound auto fluorescence at 590 nm (red) in HepG2 cell free culture (AID 720684). The method, boiled down: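 Plate contents were MEM with 10% FBS plus test compound or DMSO, no cells. Fluorescence was recorded with 540 nm excitation and 590 nm emission.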
Assay [14] is described as follows: qHTS assay to test for compound auto fluorescence at 460 nm (blue) in HepG2 cell free culture (AID 720685). The method, boiled down:
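Compound (23 nL) or DMSO pinned into cell-free MEM with 10% FBS; blue fluorescence read at 405/460 nm excitation/emission, expressed as auto-fluorescence equivalency to triamterene.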

Assay [15] in a line: qHTS assay to test for compound auto fluorescence at 535 nm (green) in HepG2 cell free culture (AID 720686).
The nature of assay [16]: qHTS assay to test for compound auto fluorescence at 460 nm (blue) in HepG2 cells (AID 720687). The essentials: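 Blue-channel autofluorescence (Ex/Em 405/460 nm, triamterene-equivalent) was measured after 1 hr compound exposure at 37 C, 5% CO2. Cells were HepG2, plated overnight at 37 C in MEM plus 10% FBS.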
The nature of assay [17]: qHTS assay for small molecule agonists of the p53 signaling pathway - cell viability (AID 651633; calls by dose curve;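 also: p53RE-bla HCT reporter cells with a stable beta-lactamase p53 reporter; series mostly up to about 83 µM; nearly all actives have a fitted effect of over 30% in size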). The method, boiled down: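 Viability counter-read: CellTiter-Glo luminescence (30 min, room temperature) in the same p53RE-bla plates. These plates had been exposed to compounds for 16 h at 37 C.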
The target of assay [18] is Glucocorticoid receptor (Homo sapiens) (UniProt P04150). Description: qHTS assay to identify small molecule agonists of the glucocorticoid receptor (GR) signaling pathway (AID 720691; active = well fitted activation curve with a large enough effect in the signal ratio in the repeat runs, not every such curve was filed as active; the % refers to the signal ratio). The method, boiled down:
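Beta-lactamase reporter activity, read as fluorescence intensity, was measured in GR-bla HeLa cells exposed to compounds for 18 h at 37 C and then loaded with LiveBLAzer B/G FRET substrate for 2 h at room temperature.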

For assay [19] the target is unchanged. As to the kind of experiment: qHTS assay to identify small molecule antagonists of the glucocorticoid receptor (GR) signaling pathway (AID 720692; active = well fitted inhibition curve with a large enough effect in the signal ratio in the repeat runs, not every such curve was filed as active; the % refers to the signal ratio; also: potency is read from the fitted curve at half-maximal effect). The method, boiled down:
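Fluorescence from cleaved LiveBLAzer B/G FRET substrate reports GRE-driven beta-lactamase in HeLa cells; compounds are tested against 5 nM dexamethasone (final) over 18 h at 37 C, substrate incubation 2 h at room temperature.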

Glucocorticoid receptor (Homo sapiens), sequence (P04150 whole entry, looked up): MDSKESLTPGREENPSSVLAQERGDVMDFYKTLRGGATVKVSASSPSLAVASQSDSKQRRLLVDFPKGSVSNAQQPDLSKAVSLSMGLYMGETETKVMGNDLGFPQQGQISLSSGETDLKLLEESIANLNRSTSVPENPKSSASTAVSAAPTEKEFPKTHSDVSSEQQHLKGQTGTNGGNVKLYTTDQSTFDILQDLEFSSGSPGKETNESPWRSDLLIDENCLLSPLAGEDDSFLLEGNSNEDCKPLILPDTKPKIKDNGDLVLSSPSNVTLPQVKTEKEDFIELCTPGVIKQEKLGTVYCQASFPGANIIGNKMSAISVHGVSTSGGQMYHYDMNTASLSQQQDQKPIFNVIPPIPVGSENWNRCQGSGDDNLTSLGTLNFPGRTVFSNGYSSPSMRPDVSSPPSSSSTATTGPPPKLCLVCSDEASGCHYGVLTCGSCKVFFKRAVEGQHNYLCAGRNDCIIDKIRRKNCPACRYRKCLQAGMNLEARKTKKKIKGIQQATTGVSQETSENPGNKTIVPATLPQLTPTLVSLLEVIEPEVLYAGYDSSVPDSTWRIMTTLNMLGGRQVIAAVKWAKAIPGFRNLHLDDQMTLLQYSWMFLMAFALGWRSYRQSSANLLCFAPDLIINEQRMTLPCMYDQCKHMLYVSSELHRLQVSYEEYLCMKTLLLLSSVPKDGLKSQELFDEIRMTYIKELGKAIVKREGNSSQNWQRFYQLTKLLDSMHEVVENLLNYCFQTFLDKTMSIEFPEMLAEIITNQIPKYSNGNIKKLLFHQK

For `CNC1CCCN(c2c(F)cc3c(=O)c(C(=O)O)cn(C4CC4)c3c2OC)C1` (configuration not stated), the Potency entry in [1], in assay [2], in [4], in assay [7], in assay [10] and in assay [14] was “inactive” each time. The Potency result in assay [16] was “inactive”. Also, the outcome in assay [3], in assay [5], in [6], in [8], in assay [9] and in assay [11] was inactive. For the same molecule, the outcome in [12], in assay [13] and in [15] was inactive.

As for `CCN(CC)C(=O)/C(C#N)=C/c1cc(O)c(O)c([N+](=O)[O-])c1`, the Potency entry in assay [17], in assay [7], in [10], in assay [14] and in [16] was “inactive” throughout. Also, in assay [2], the Potency was 26.6 µM (active). The call in [5], in assay [6], in [8], in assay [9], in assay [11] and in assay [12] was inactive. Besides, the result in [13] and in assay [15] was inactive.

Consider `CC(C)(C)C1(CCc2ccc(Cl)cc2)CO1` (configuration not stated), for which the Potency result in [1], in assay [2], in assay [7], in assay [10], in assay [14] and in assay [16] was “inactive” throughout. Moreover, the outcome in [3], in assay [5], in [6], in assay [8], in assay [9] and in [11] was inactive. For the same molecule, the molecule was classed as inactive in assay [12] and in [15]. In addition, in assay [4], the Potency was 19.3 µM (active).

For `CCCCCc1ccco1`, the Potency entry in [1], in assay [2], in assay [7], in assay [10], in [14] and in assay [16] was “inactive” each time. Moreover, the Potency entry in [18] was “inactive”. For the same molecule, the molecule was called inactive in [3], in assay [5], in [6], in assay [8], in [9] and in [11]. The molecule was classed as inactive in assay [12], in [13] and in assay [15]. The Potency was 44.7 µM (active) in [4] and 31.9 µM (active) in assay [19].

With `O=C1CC[C@@H](C(=O)O)N1`, the Potency entry in assay [1], in assay [2], in assay [7], in [10], in assay [14] and in assay [16] was “inactive” each time. Besides, the Potency entry in assay [18] was “inactive”. In addition, the outcome in [5], in [6], in assay [8], in [9], in assay [11] and in [12] was inactive. For the same molecule, the molecule was called inactive in [13] and in assay [15].

In the case of `O[C@@H](CNC[C@H](O)[C@H]1CCc2cc(F)ccc2O1)[C@@H]1CCc2cc(F)ccc2O1`, the Potency entry in assay [1], in [2], in [7], in assay [10], in assay [14] and in assay [16] was “inactive” in each case. Besides, the molecule was classed as inactive in [3], in assay [5], in assay [6], in assay [8], in assay [9] and in assay [11]. Further, the result in [12], in [13] and in assay [15] was inactive. Further, in assay [19], the Potency is 23.9 µM (active).

`O=C(O)c1cc(Cl)cc(Cl)c1O`: the Potency result in assay [1], in assay [17], in assay [7], in assay [10], in [14] and in [16] was “inactive” in each case. Further, the molecule was called inactive in assay [3], in assay [5], in assay [8], in assay [9], in assay [11] and in [12]. The result in assay [13] and in assay [15] was inactive.

In the case of `CCCCCCCCCCCSCC(=O)O`, the Potency result in assay [1], in assay [2], in [7], in [10], in assay [14] and in [16] was “inactive” each time. The molecule was classed as inactive in assay [3], in [5], in assay [8], in assay [9], in assay [11] and in assay [12]. For the same molecule, the result in assay [13] and in assay [15] was inactive.

As for `Oc1ccc2c(c1)Cc1ccccc1-2`, the Potency in assay [4] was 27.3 µM (active); in [19] it was 19.5 µM (active). The molecule was classed as inactive in [5], in assay [6], in assay [8], in assay [9], in assay [11] and in assay [12]. For the same molecule, the result in assay [13] and in assay [15] was inactive. Further, the Potency entry in [7], in [14] and in assay [16] was “inactive” throughout.

On to `CC(C)(C)CCCCCCOC(=O)c1ccccc1C(=O)OCCCCCCC(C)(C)C`, for which the Potency result in assay [1], in [2], in assay [7], in [10], in [14] and in assay [16] was “inactive” in each case. Also, in assay [18], the Potency result is “inactive”. Also, the call in assay [3], in assay [5], in assay [8], in [9], in [11] and in assay [12] was inactive. The result in assay [15] was inactive.

`CCCCOC(=O)CCCCC(=O)OCCCC`: the Potency entry in [1], in assay [2], in [4], in assay [7], in assay [10] and in [14] was “inactive” in each case. Also, the Potency result in [16], in assay [18] and in assay [19] was “inactive” throughout. The molecule was called inactive in [3], in assay [5], in assay [6], in assay [8], in [9] and in [11]. In addition, the molecule was classed as inactive in [12], in [13] and in assay [15].

The values are drawn from PubChem BioAssay (Tox21).
